Source: PubChem BioAssay
The source made the active and inactive calls.

What was measured:
[1] = compounds binding Alexa647 anti-His antibody – biochemical, small-molecule microarray, 635 nm fluorescence, artefact control for SMM control protein annotation, primary screen (AID 1128); details: higher = more signal;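 further: score merges feature fluorescence with signal-to-noise for each printed compound spot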
[2] = system: Human papillomavirus type 1a E7 protein (residues 1-88); test: HPV1a E7 small-molecule binders, primary screen, biochemical, small-molecule microarray, residues 1-88, 635 nm (AID 1129); details: small-molecule microarray binding, fluorescence 635 nm; higher = more signal
[3] = target: Focal adhesion kinase 1 (Homo sapiens) (UniProt Q05397); test: PTK2 protein binding on printed compound slides – biochemical, small-molecule microarray, 635/667 nm fluorescence, BSA, DTT, primary screen (AID 1130); details: 635 nm fluorescence, higher = more signal;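 further: composite of spot emission at 667 nm and signal to noise over triplicate slides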
Sequence of Focal adhesion kinase 1 (Homo sapiens) (Q05397 whole entry, looked up): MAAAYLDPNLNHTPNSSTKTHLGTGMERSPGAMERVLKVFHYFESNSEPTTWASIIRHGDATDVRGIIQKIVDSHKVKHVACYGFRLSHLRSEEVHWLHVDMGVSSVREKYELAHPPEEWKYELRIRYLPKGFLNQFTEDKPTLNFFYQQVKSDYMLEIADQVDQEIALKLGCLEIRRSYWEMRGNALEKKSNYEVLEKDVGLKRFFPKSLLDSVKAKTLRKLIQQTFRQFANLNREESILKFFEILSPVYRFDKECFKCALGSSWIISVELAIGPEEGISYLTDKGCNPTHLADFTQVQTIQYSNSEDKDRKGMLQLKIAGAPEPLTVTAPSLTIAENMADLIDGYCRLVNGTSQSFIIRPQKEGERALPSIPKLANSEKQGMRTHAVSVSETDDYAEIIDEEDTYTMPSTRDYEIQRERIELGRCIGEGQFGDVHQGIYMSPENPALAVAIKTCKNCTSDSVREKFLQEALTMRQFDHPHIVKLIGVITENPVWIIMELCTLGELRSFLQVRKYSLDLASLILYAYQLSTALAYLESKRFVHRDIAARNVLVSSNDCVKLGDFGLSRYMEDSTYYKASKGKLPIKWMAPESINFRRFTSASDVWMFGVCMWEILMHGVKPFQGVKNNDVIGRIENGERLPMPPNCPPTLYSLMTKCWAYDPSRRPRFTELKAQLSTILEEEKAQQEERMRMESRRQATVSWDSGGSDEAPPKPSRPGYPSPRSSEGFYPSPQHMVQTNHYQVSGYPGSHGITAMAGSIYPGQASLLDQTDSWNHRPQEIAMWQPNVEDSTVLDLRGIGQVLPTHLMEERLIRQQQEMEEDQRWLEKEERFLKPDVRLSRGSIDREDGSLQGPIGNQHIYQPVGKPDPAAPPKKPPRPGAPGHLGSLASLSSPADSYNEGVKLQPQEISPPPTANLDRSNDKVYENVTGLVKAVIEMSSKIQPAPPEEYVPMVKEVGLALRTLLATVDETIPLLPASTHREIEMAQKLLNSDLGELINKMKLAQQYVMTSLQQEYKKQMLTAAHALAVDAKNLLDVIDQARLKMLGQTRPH

[4] = system: Fibrinogen (Alexa647-labelled); test: Alexa647-fibrinogen binding to printed small molecules – biochemical, small-molecule microarray, 635/667 nm fluorescence, artefact control for SMM control-protein annotation, profiling panel (AID 1131); details: fibrinogen-A647 binding fluorescence, higher = more signal;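 further: z-score merges 667 nm fluorescence with per-spot signal-to-noise over triplicate slides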
[5] = target: Follistatin (Homo sapiens) (UniProt P19883); test: FST protein binding to printed compounds – biochemical, small-molecule microarray, 635/667 nm fluorescence, primary screen (AID 1132); details: 635 nm fluorescence, higher = more signal
Sequence of Follistatin (Homo sapiens) (P19883 whole entry, looked up): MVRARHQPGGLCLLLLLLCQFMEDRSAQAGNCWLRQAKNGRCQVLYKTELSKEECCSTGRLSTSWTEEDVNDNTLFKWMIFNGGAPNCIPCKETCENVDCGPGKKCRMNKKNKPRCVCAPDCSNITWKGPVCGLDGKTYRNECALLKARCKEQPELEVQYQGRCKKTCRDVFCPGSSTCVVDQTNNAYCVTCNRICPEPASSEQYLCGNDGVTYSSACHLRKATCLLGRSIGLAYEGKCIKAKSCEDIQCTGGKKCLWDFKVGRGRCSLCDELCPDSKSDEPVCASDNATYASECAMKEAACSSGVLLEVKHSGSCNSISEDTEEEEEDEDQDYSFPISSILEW

[6] = target: Fibroblast growth factor 2 (Homo sapiens) (UniProt P09038); test: basic fibroblast growth factor binding to printed compounds – biochemical, small-molecule microarray, 635/667 nm fluorescence, primary screen (AID 1133); details: FGF2, fluorescence 635/667, higher = more signal
Sequence of Fibroblast growth factor 2 (Homo sapiens) (P09038 whole entry, looked up): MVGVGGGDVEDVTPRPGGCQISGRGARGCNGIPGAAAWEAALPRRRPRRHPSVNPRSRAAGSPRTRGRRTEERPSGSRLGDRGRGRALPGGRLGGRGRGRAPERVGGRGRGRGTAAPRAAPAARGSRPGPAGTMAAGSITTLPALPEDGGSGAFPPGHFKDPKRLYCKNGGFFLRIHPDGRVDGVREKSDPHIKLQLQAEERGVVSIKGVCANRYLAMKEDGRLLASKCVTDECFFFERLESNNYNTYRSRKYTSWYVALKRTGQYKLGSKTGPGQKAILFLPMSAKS

[7] = JC-1 mitochondrial potential readout, lung cancer cells – cell-based, A549, JC-1 fluorescence, basal, 24 h, 100 nL, profiling panel (AID 1138); details: higher = more signal;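 further: A549 lung adenocarcinoma cells under basal conditions with no added stimulus; test concentration not given here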
[8] = system: Lefty1; test: Lefty1 protein binding to printed compounds – biochemical, small-molecule microarray, 635/667 nm fluorescence, primary screen (AID 1139); details: fluorescence 635/667, higher = more signal
[9] = system: wheat germ agglutinin (Triticum aestivum), Alexa647-labelled; test: Alexa647-WGA lectin binding to printed small molecules – biochemical, small-molecule microarray, 635/667 nm fluorescence, artefact control for SMM control-protein annotation, profiling panel (AID 1140); details: WGA-A647 binding, 635 nm fluorescence, higher = more signal;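 further: score merges 667 nm feature emission with signal to noise over triplicate slides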
[10] = target: Luciferin 4-monooxygenase (Photinus pyralis) (UniProt P08659); test: inhibition of purified Photinus pyralis luciferase – biochemical, luminescence, purified enzyme, 2006 set, primary screen (AID 1141); details: purified firefly luciferase, SteadyGlo luminescence, 30 min; higher = more signal, called active from +8 up or from −8 down;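 further: cell-free assay with purified firefly luciferase at 100 ng per well in PBS; test concentration not given here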
Sequence of Luciferin 4-monooxygenase (Photinus pyralis) (P08659 whole entry, looked up): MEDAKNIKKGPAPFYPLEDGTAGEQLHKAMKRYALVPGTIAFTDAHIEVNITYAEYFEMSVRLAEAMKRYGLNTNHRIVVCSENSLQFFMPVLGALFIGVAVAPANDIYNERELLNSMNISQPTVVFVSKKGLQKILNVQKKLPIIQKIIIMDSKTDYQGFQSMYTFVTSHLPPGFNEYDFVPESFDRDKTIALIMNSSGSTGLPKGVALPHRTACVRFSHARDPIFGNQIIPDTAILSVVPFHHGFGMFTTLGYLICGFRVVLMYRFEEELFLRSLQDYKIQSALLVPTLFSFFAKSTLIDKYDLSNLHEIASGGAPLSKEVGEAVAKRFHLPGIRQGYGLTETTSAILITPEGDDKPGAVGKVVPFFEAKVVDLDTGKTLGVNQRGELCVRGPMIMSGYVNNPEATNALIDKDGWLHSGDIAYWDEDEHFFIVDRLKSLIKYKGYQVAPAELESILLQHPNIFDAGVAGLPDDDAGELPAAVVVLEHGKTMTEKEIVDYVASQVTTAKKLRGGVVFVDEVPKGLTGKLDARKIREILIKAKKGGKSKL

Compound | composite z-score [1] | composite z-score [2] | composite z-score [3] | composite z-score [4] | composite z-score [5] | composite z-score [6] | z-score [7] | composite z-score [8] | composite z-score [9] | z-score [10]
[N-]=[N+]=NCc1ccccc1C[C@]1(C(=O)N2CCCCC2)N=C(c2ccc(OCCCO)cc2)O[C@H]1c1ccccc1 | 0.582 | 1.1 | 0.425 | 0.714 | 0.351 | 0.182 | 1.17 | -0.599 | 0.762 | 0.09 (inactive)
CC(C)C(=C=CC[C@@H](O)c1ccccc1OCCO)C[C@@H](O)c1cc(Cl)cc(Cl)c1O | 1.46 | 1.23 | -0.14 | 0.88 | 1.38 | 0.964 | -1.35 | 1.58 | 0.54 | -1 (inactive)
C=CCOC(=O)[C@H]1[C@@H]2C(=O)O[C@@H](c3ccccc3)[C@@H](c3ccccc3)N2[C@@H](c2ccc(OCCOC(=O)[C@@H]3C[C@@H]4C(=O)N[C@@H](CC(C)C)C(=O)N4[C@@H]3c3ccc(O)cc3)cc2)[C@]12C(=O)Nc1ccc(I)cc12 | 0.785 | 0.935 | 0.443 | 0.761 | 1.08 | 1.89 | -0.946 | 0.677 | 0.902 | -2.13 (inactive)
COCCOC(=O)N1C(=O)[C@@]2(c3cc(C#CC4(O)CCCCCC4)ccc31)[C@H](C(=O)N1CCc3cc(OC)c(OC)cc3C1)[C@H]1C(=O)O[C@H](c3ccccc3)[C@H](c3ccccc3)N1[C@@H]2c1ccc(O)cc1 | 2.17 | 1.23 | 0.427 | 0.853 | 1.26 | 1.1 | -0.791 | 0.594 | 0.972 | -0.604 (inactive)
CC(=O)c1ccc(C(O)C2C=CC3C(=O)NC(=O)C3N2Nc2ccc(Cl)cc2Cl)cc1 (stereo not given) | 1.48 | -0.106 | -0.363 | -0.131 | 0.504 | -0.115 | -0.76 | -0.0596 | 0.564 | 0.284 (inactive)
O=C1c2ccccc2[C@@]2(Cc3ccccc3N(Cc3ccccc3)C2=O)[C@H](c2ccc(CO)cc2)N1Cc1ccccc1 | -1.16 | -1.58 | -0.667 | -0.936 | -1 | -1.01 | 0.0926 | -1.09 | 0.168 | 0.407 (inactive)
CN(C)CCCC[C@@H]1NC(=O)[C@H]2C[C@@H](C(=O)NCc3ccc(F)cc3)[C@@H](c3ccc(O)cc3)N2C1=O | 2.75 | 0.0526 | -0.193 | 0.563 | 1.41 | 1.93 | 0.742 | 1.64 | 0.419 | -1.23 (inactive)
Cc1ccccc1C(O)C1C=CC2C(=O)N(c3ccccc3)C(=O)C2N1Nc1ccccc1F (stereo not given) | 2.08 | 1.22 | 0.622 | 1.06 | 1.01 | 0.624 | -0.932 | -0.245 | 1.15 | -0.782 (inactive)
CN1C(=O)[C@]2(CCC(=O)OC(C)(C)C)N=C(c3ccc(OCCCO)cc3)O[C@@H]2c2ccccc21 | 1.2 | 1.23 | 0.488 | 0.95 | 1.44 | 1.55 | 1.85 | 0.853 | 0.182 | -2.79 (inactive)
COCCCNC(=O)[C@@H]1c2ccccc2C(=O)N(Cc2cc(C(F)(F)F)cc(C(F)(F)F)c2)[C@H]1c1ccc(CO)cc1 | 0.358 | 0.6 | 0.358 | -0.788 | 0.144 | 0.188 | 0.983 | 0.174 | -0.672 | 0.0036 (inactive)
O=C1N(CCS(=O)(=O)c2ccccc2)c2ccccc2[C@@H]2OC(c3ccc(OCCCO)cc3)=N[C@]12CCS(=O)(=O)c1ccccc1 | 0.7 | 1.2 | 0.575 | 0.922 | 1.38 | 1.5 | -1.59 | 0.553 | 0.465 | -3.78 (inactive)
CCCC=C(CCC)[C@@H](NS(=O)(=O)c1ccc(Cl)cc1)c1ccccc1 | 1.12 | -0.382 | 0.884 | 0.522 | -0.883 | -0.919 | -0.576 | -1.17 | 0.303 | 1.8 (inactive)
CO[C@H]1O[C@H](CO)[C@@H](OC(=O)Nc2ccc(C(F)(F)F)cc2)[C@H](OC(=O)Nc2ccccc2-c2ccccc2)[C@H]1OC(=O)Nc1ccccc1-c1ccccc1 | 1.7 | 1.26 | 0.735 | 1.04 | 1.27 | 0.686 | -0.132 | 0.617 | 0.662 | -0.68 (inactive)
CC1(C)OC[C@@]23C=C(Br)[C@@H](C[C@H]12)[C@@]1(CO1)C3=O | 0.424 | 0.62 | 0.139 | 0.149 | 0.369 | 0.122 | 0.582 | 0.439 | 0.0477 | -0.0228 (inactive)
COCCn1c(C(=O)N2CCCC2)cc2c1C[C@H]1CN(C(=O)c3ccccc3)[C@@](Cc3ccccc3)(C(=O)OC)[C@@H]21 | 1.09 | 0.822 | 1.54 | 0.948 | 0.298 | 0.121 | 0.109 | 0.334 | 1.11 | 2.58 (inactive)
C=CCC(OC(C)=O)[C@@H]1[C@@H](N(Cc2ccc(-c3cccc(C(F)(F)F)c3)o2)C(=O)c2cccc3ccccc23)c2cc(OCCCO)ccc2N1C(=O)c1ccc2ccccc2c1 (stereo not given in full) | 0.272 | -0.582 | -0.118 | -0.425 | 0.839 | 0.101 | -0.251 | 0.429 | 0.0578 | 1.05 (inactive)
C[C@H]1C2[C@H](Cc3ccccc3)NC(=O)[C@]23C(=O)NCC(=O)N2CCC[C@H]2C(=O)NC/C=C\C/C=C/C3[C@@H]2O[C@]12C (stereo not given in full) | -0.151 | -0.0402 | -0.258 | -0.454 | 0.278 | 1.1 | 0.546 | 0.0393 | -0.121 | -1.25 (inactive)
CCOC(=O)C[C@H]1[C@H](OC(=O)c2ccc(C(=O)c3ccccc3)cc2)[C@@H](NC(=O)c2ccc3ccccc3c2)c2cc(OCCCO)ccc2N1C(=O)c1ccc2ccccc2n1 | 0.565 | 0.578 | 0.44 | 0.892 | 0.331 | 0.851 | 2.1 | 0.704 | 0.0601 | -0.818 (inactive)
C=CCC(OC(C)=O)[C@@H]1[C@@H](N(Cc2cccc3ccccc23)C(=O)c2cccc3ccccc23)c2cc(OCCCO)ccc2N1C(=O)Cc1ccc2ccccc2c1 (stereo not given in full) | 0.866 | -0.0855 | 0.119 | -0.438 | 0.832 | 0.448 | 0.169 | 0.093 | 0.457 | 1.06 (inactive)
COC(=O)[C@@]1(CCC(=O)OC(C)(C)C)N=C(c2ccc(OCCCO)cc2)O[C@H]1c1ccccc1CN=[N+]=[N-] | 0.656 | 0.0163 | -0.0599 | 0.0201 | 0.663 | 0.442 | 0.895 | -0.756 | 0.249 | -0.488 (inactive)
COC(=O)[C@@]1(Cc2ccc(F)cc2)[C@H]2c3cc(C(=O)N(C)C)n(CCO)c3C[C@H]2CN1C(=O)c1ccccc1 | 2.78 | 0.889 | 0.991 | 0.797 | -0.409 | -0.566 | -0.0423 | -0.483 | 0.718 | -0.683 (inactive)
COc1ccc([Si](C)(C)[C@@H]2[C@@H](CCO)O[C@]3(C(=O)N(Cc4ccccc4)c4ccc(N5C(=O)c6ccccc6Oc6ccccc65)cc43)[C@H]2C)cc1 | 0.176 | 0.106 | 0.0875 | -0.0507 | 0.0192 | -0.539 | -0.0766 | 0.172 | 0.204 | 0.762 (inactive)
COC(=O)[C@@]1(Cc2ccc(OC)cc2)[C@H]2c3cc(C(=O)N4CCCC4)n(CCc4ccc(OC)c(Br)c4)c3C[C@H]2CN1C(=O)c1ccccc1 | 1.66 | 1.16 | 0.946 | 0.406 | -0.533 | -0.381 | 0.914 | -1.13 | 0.345 | 0.626 (inactive)
C=CCN1C(=O)[C@]2(O[C@H](CCn3cc([C@H](O)c4ccccc4)nn3)[C@@H]([Si](C)(C)c3ccc(OC)cc3)[C@@H]2C)c2cc(N3C(=O)c4cccc5cccc3c45)ccc21 | 0.72 | 0.268 | 0.33 | 0.182 | -0.167 | 0.102 | 1.01 | 0.102 | 0.453 | -0.719 (inactive)
COCCOC(=O)N1C(=O)[C@@]2(c3cc(C#CC4=CCCCC4)ccc31)[C@H](C(=O)N1CCc3cc(OC)c(OC)cc3C1)[C@H]1C(=O)O[C@H](c3ccccc3)[C@H](c3ccccc3)N1[C@@H]2c1ccc(O)cc1 | 1.62 | 1.2 | 0.596 | 0.947 | 0.861 | 0.998 | -0.608 | 0.917 | 0.854 | -0.914 (inactive)
CCC[C@@H]1[C@@H](Sc2ccccc2)[C@@H](C(=O)O)[C@H](c2ccc(C)cc2)N1S(=O)(=O)c1ccc(C)cc1 | 0.832 | 1.25 | 0.725 | 1.05 | 0.769 | 0.0754 | -0.61 | 0.717 | 0.774 | 1.46 (inactive)
CC(C)C[C@@H]1NC(=O)[C@@]23C(=O)N[C@@H](Cc4ccccc4)C2[C@H](C)[C@@]2(C)O[C@H]2C3/C=C/C/C=C\CNC(=O)[C@@H](CC(C)C)NC1=O (stereo not given in full) | 0.455 | 0.409 | -0.0559 | 0.928 | 0.797 | 0.963 | 0.102 | 0.84 | 0.393 | -1.23 (inactive)
COCCOC(=O)N1C(=O)[C@@]2(c3cc(C#Cc4ccc(OC)cc4)ccc31)[C@H](c1ccc(OCCO)cc1)N1[C@H](c3ccccc3)[C@H](c3ccccc3)OC(=O)[C@H]1[C@@H]2C(=O)N1CCCCCCC1 | -0.252 | 1.2 | 1.4 | 0.636 | 1.36 | 1.24 | -0.625 | 1.36 | 1.01 | -2.14 (inactive)
